# In ChEMBL document CHEMBL1157539, “Thousands of chemical starting points for antimalarial lead identification” (Nature, 2010):
# “And” between values parts separate entries of the source, which are not always exact repeats. Identical values can stand only once.
# Tests used:
# Assay type in all cases: functional
# Plasmodium falciparum [1] = assay: GSK_TCMDC: Inhibition of Plasmodium falciparum 3D7 in whole red blood cells, using parasite LDH activity as an index of growth. Test compounds present at 2uM
# Plasmodium falciparum [2] = assay: GSK_TCMDC: Inhibition of Plasmodium falciparum Dd2 in whole red blood cells, using parasite LDH activity as an index of growth. Test compounds present at 2uM
# HepG2 = assay: GSK_TCMDC: Percent inhibition of human HepG2 cell line. Test compounds present at 10uM.
Structure (SMILES),Inhibition (Plasmodium falciparum [1]),Inhibition (Plasmodium falciparum [2]),Inhibition (HepG2)
Cc1cccc(CN2CCC(Oc3ccc(NC(=O)c4cccs4)cc3Cl)CC2)n1.O=C(O)C(F)(F)F,86%,88%,27%
Br.CC1(C)NC(N)=NC(=N)N1OCCSc1ccc(Cl)c(Cl)c1,96%,95%,65%
Cl.N#Cc1ccc2c(c1)CN(CC[C@H]1CC[C@H](NC(=O)/C=C/c3c[nH]c4ccccc34)CC1)CC2,92% and 97%,24% and 27%,20% and 10%
CN(C)CC(O)C(O)(c1ccccc1)c1ccc(F)cc1.Cl (stereo not drawn),93%,10%,0%
O=C(NCCN1CCCC1)c1ccc(-c2ccc(-c3nc4ccccc4[nH]3)s2)cc1,92%,3%,22%
C=C1C(C(=O)OCC)=CN(CC)c2cc(O[C@H]3CCN(C(=O)OC(C)(C)C)C3)ccc21,98%,75%,9%
N#Cc1ccc(N[C@@H](CC2CCCCC2)C(=O)NCc2cc(Cl)cc(Cl)c2)c2ccccc12.O=C(O)C(F)(F)F,94%,88%,34%
CC[C@]1(C)C[C@@H](NC(=O)NC(=O)c2ccc(OC)cc2)[C@]2(C)[C@H](C)CC[C@]3(CCC(=O)[C@H]32)[C@@H](C)[C@@H]1OC(=O)NC(=O)c1ccc(OC)cc1,100%,98%,10%
O=C(NC1CC1)c1ccc(N2CCOc3ccc(Cl)cc32)s1,94%,73%,8%
Oc1cccc(-c2cnc3ccc(NCc4ccc(F)cc4)nn23)c1,91%,66%,0%
CC(=O)N(C)c1cccc(C(=O)Nc2ccc(-c3cccc(-c4nc5cc(C(F)(F)F)ccc5[nH]4)c3)cc2)c1,94%,10%,79%
CCOC(=O)c1ccc(N2CCN(c3cc(C)ccc3C)CC2)c(NC(=O)Nc2ccc(Cl)c(Cl)c2)c1,100%,42%,7%
COc1cc(Cc2cnc(N)nc2N)cc(OCCCCC2NC(=O)NC2=O)c1OC (stereo not drawn),94%,0%,2%
N=C(N)NN=CC(=O)Nc1ccc(C(F)(F)F)cc1.O=S(=O)(O)O,100%,9%,5%
CCN(CC)CCOc1ccc(C(O)(C#CC(O)(c2ccc(Br)cc2)c2ccc(OCCN(CC)CC)cc2)c2ccc(Br)cc2)cc1 (stereo not drawn),99%,99%,99%
O=C(O)C[C@H](NC(=O)c1cc(-c2ccc3c(c2)OCO3)no1)C(=O)O.O=C(O)C[C@H](NC(=O)c1conc1-c1ccc2c(c1)OCO2)C(=O)O,98%,0%,0%
CCCCCC(C)C(C)c1cc(O)c2c(c1)OC(C)(C)CC2c1cc[n+]([O-])cc1 (stereo not drawn),96%,7%,0%
CC[C@H](NC(=O)c1c(N)c(-c2sccc2Cl)nc2ccccc12)c1ccccc1,99%,92%,0%
CC(=O)Nc1ccc2[nH]cc(C3CCN(CC4CCN(C(=O)/C=C/c5ccc(Cl)c(Cl)c5)CC4)CC3)c2n1,100%,99%,21%
O=C(Nc1ccc(S(=O)(=O)N2CCCC2)cc1)c1cc(-c2cccnc2)nc2ccc(Cl)cc12,97%,95%,4%
Cc1cc(N[C@@H](CC(C)C)C(=O)NCc2cccc(F)c2)nc(NCCc2ccc(F)cc2)n1.O=C(O)C(F)(F)F,90%,6%,0%

Structure (SMILES),Inhibition (Plasmodium falciparum [1]),Inhibition (Plasmodium falciparum [2]),Inhibition (HepG2)
O=C(O)C(F)(F)F.c1ccc2c(c1)CN(Cc1cc3ccccc3[nH]1)CC1(CCN(Cc3c[nH]c4cnccc34)CC1)O2,100%,62%,27%
Cc1cc(N[C@@H](CC(C)C)C(=O)NCc2cccc(F)c2)nc(Nc2ccccc2)n1.O=C(O)C(F)(F)F,100%,76%,0%
O=C(N[C@@H](Cc1ccccc1)[C@H](O)CNCCC(F)(F)F)c1cccc(CCC2CC2)c1,87%,13%,0%
Cc1ccc(C(=O)NC2CC2)cc1-c1ccc2c(cnn2S(=O)(=O)c2ccc(F)cc2)c1,93%,69%,7%
CN(Cc1cccc(O)c1)C1CCN(c2cc(NC(=O)c3ccc(F)cc3)ccn2)C1.O=C(O)C(F)(F)F (stereo not drawn),91%,6%,5%
Cc1ccc2[nH]c(C)cc(=NN=Cc3ccccc3Cl)c2c1,100%,62%,6%
COc1ccc(-c2cnc(N)c(-c3ccc(C(N)=O)cc3)c2)cc1OC,96%,98%,11%
CCN(CC)S(=O)(=O)c1ccc(CCOCCCCCNCC(O)c2cc(Cl)c(N)c(Cl)c2)s1.O=C(O)/C=C/C(=O)O (stereo not drawn),96%,80%,35%
O=C(Nc1ccc(Oc2ccccc2)cc1)N(CCN1CCCC1)Cc1ccc(-c2ccc(CN3CCNCC3)cc2)cc1.O=C(O)C(F)(F)F,88%,90%,48%
Cc1cc(C(=O)NCc2ccc(-c3c(C)noc3C)cc2)n(-c2ccc(Cl)cc2)n1,100%,98%,0%
CCCCNC(=O)[C@H](CC1CCCCC1)NC(=O)c1ccc(O)c(-c2ccc(OC)cc2)c1,89%,12%,0%
CCCCCCCC1=NN2C(=N)C(=Cc3cc(Br)c(OCc4ccc(F)cc4)c(OCC)c3)C(=O)N=C2S1,95%,0%,4%
CCOc1ccc(NC(=O)c2ccc(CN3CCCN(Cc4cccc(O)c4)CC3)cc2)cc1.O=C(O)C(F)(F)F,85%,9%,44%
CCNc1cc(C(=O)N[C@@H](Cc2ccccc2)[C@H](O)CNCC(C)C)cc(N2CCCC2=O)c1,98%,97%,16%
CCn1ccc2c(N3CCCCS3(=O)=O)cc(C(=O)N[C@@H](Cc3ccccc3)[C@H](O)CNC3CCCCC3)cc21,98%,98%,1%
Cc1ccccc1OCC(=O)Nc1ccc(-c2nc3cc4ccccc4cc3[nH]2)cc1,100%,51%,24%
Cn1cncc1C(=O)Nc1ccc(-c2ccc(-c3nc4cc(C(F)(F)F)ccc4[nH]3)cc2)cc1,100%,33%,24%
COc1ccc(OCCCON)cc1.Cl,98%,0%,3%
O=c1[nH]c2c(cc1CNC1CCCCC1)c(-c1ccc(F)cc1)nn2-c1ccccc1,99%,88%,8%
CCCNCc1ccc(-c2ccc(CN(CCOC)C(=O)c3cscn3)cc2)nc1.O=C(O)C(F)(F)F,99%,16%,13%
CC(=O)N1N=C(c2cccs2)Sc2c1nc(-c1ccc(Cl)cc1)n2C(C)=O,99%,93%,3%

Structure (SMILES),Inhibition (Plasmodium falciparum [1]),Inhibition (Plasmodium falciparum [2]),Inhibition (HepG2)
COc1ccc2nccc([C@@H](O)CN3CCC(NCc4ccc5cccc(O)c5n4)CC3)c2c1.O=C(O)C(=O)O,93%,40%,10%
Nc1ccc2[nH]cc(C3CCN(CCC4CCN(C(=O)/C=C/c5ccc(Cl)c(Cl)c5)CC4)CC3)c2n1,100%,78%,27%
Cc1ccc(NC(=O)c2c(C)noc2-c2snnc2C)cc1,92%,71%,1%
CCC(C)NC(=O)Nc1cccc(-c2cccc(-c3nc4cccc(C)c4[nH]3)c2)c1 (stereo not drawn),100%,27%,3%
O=C(Nc1ccccc1Br)c1cn(-c2ccccc2)nc1-c1cccc([N+](=O)[O-])c1,92%,36%,7%
CCC(Cc1cnc2nc(N)nc(N)c2n1)c1ccc(C(=O)N[C@@H](CCC(=O)O)C(=O)O)cc1 (stereo partly drawn) [EDATREXATE],93%,98%,64%
COCc1ccccc1C(=O)NCCOc1cc(C)cc(C)c1,96%,95%,26%
O=C(/C=C/c1ccc(Cl)c(Cl)c1)NCCCCCN1CCCC(CNC(=O)Nc2ccc(C(F)(F)F)cc2)C1 (stereo not drawn),100%,7%,27%
COc1ccc2nccc(N3CCC(CCNCc4ccc5c(n4)NC(=O)CO5)CC3)c2n1.Cl,100%,72%,19%
CC(C)(C)C/C=C\c1ccc(C(=O)NCC2CC2)cc1,94%,88%,0%
Cc1cc(Nc2nc(NCc3cccnc3)nc3ccccc23)n[nH]1,100%,33%,11%
Cn1cnc(CCNC(=O)c2ccc(-c3ccc(-c4nc5cc(C(F)(F)F)ccc5[nH]4)s3)cc2)c1,100%,99%,75%
CCN1CCN(CCCCNc2c3ccccc3nc3ccccc23)CC1.Cl,100%,0%,22%
Cc1c(Cc2ccccc2Cl)cnc2nc(N)nc(N)c12.Cl,91%,96%,67%
CNCCCNc1ccnc2cc(Cl)ccc12,100%,25%,11%
O=C(O)c1cc(OCC(O)COc2ccc(O)c(C(=O)O)c2)ccc1O,99%,6%,9%
Cc1cc(NC(=O)NCCN2CCC(NC(=O)c3ccc(F)cc3)CC2)c2ccccc2n1,99%,76%,0%
Cc1cc(CNC(=O)c2ccc(-c3ccc(-c4nc5cc(C(F)(F)F)ccc5[nH]4)s3)cc2)on1,93%,56%,15%
Nc1nccc2ccc(-c3ccc(Oc4ccccc4)cc3)cc12.O=C(O)C(F)(F)F,98%,80%,36%
